# Source: PubChem BioAssay (NCI)
# This is part of a sample that, as a whole, favours compounds with a hit. Of some 79,000 tested, about 15% had one in any assay. Values without a mark were called inactive. Activity calls are given as the source filed them. Rule as the data show it: active = growth inhibition above about 70%; inactive = the rest.
# What was measured:
# [1] = NCI Yeast Anticancer Drug Screen. Data for the rad50 strain (AID 155);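 also: 0% = growth of vehicle-only cultures of the same strain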; conditions: S. cerevisiae rad50 strain growth inhibition; at 50.0 µM; active compounds read high
# Method in brief: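 Growth of the mutant yeast was measured after compound exposure and referenced to vehicle-treated cultures.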
# [2] = NCI Yeast Anticancer Drug Screen. Data for the mec2-1 strain (AID 157); conditions: S. cerevisiae mec2-1 strain, at 50.0 µM, active compounds read high
# Method in brief: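 Yeast mec2-1 mutant treated with compound. Readout: growth inhibition vs vehicle controls.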
# [3] = NCI Yeast Anticancer Drug Screen. Data for the sgs1 mgt1 strain (AID 161);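 also: 0% = growth of cultures given vehicle only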; conditions: S. cerevisiae sgs1 mgt1 strain, at 50.0 µM, active compounds read high
# Method in brief: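 Mutant yeast exposed to compound; growth scored against vehicle-only wells.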
# [4] = NCI Yeast Anticancer Drug Screen. Data for the cln2 rad14 strain (AID 165);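 also: 0% = growth equal to vehicle treated cultures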; conditions: S. cerevisiae cln2 rad14 strain, at 50.0 µM, active compounds read high
# Method in brief: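 cln2 rad14 yeast strain; compound exposure; growth inhibition read vs vehicle controls.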
# [5] = NCI Yeast Anticancer Drug Screen. Data for the bub3 strain (AID 167); conditions: S. cerevisiae bub3 mutant strain, at 50.0 µM, active compounds read high
# Method in brief: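 Whole-cell yeast assay. The mutant strain was incubated with compounds, and growth inhibition was determined by comparison with vehicle-treated cells.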
# [6] = NCI Yeast Anticancer Drug Screen. Data for the mlh1 rad18 strain (AID 175); conditions: S. cerevisiae mlh1 rad18 strain growth inhibition; at 50.0 µM; active compounds read high
# Method in brief: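 Yeast w/ defined DNA-repair lesions; compound exposure; growth vs vehicle controls → % inhibition.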
SMILES,growth inhibition [1],growth inhibition [2],growth inhibition [3],growth inhibition [4],growth inhibition [5],growth inhibition [6]
C[C@]12CC[C@H]3[C@@H](CC[C@]4(O)C[C@@H](O)CC[C@]34CO)[C@@]1(O)CC[C@@H]2C1=CC(=O)OC1,-6.1%,-23.1%,-17.6%,0.45%,1.35%,-16.9%
CCCCCCCC(=O)O.[Ni],-15.1%,-0.6%,-2.3%,8.45%,-18.4%,-18.5%
CP(C)CC[PH+](CC[PH+](C)C)CC[PH+](C)C.[C-]#[O+].[C-]#[O+].[W],-1.25%,-6.35%,-13.1%,24.4%,-0.45%,-0.9%
NC1=C(c2nc(-c3cc4ccccc4oc3=O)cs2)C(c2ccco2)c2c(c3ccccc3oc2=O)O1 (centres undefined),-3.15%,-9.9%,-21.4%,-38.8%,4.1%,-14.3%
C/C=C(/C)C(=O)O[C@H]1CCN2CC=C(COC(=O)[C@@](O)([C@H](C)OC)C(C)(C)O)[C@H]12,-17%,-15.8%,3.65%,11.6%,7.55%,-44.2%
CCN(CC)[P+](C1=C(Cl)C(=O)C(Cl)=C(Cl)C1=O)(N(CC)CC)N(CC)CC,1.25%,-12%,-6.6%,-19.5%,8.45%,-17.5%
C#CC1(OC(C)=O)CCC2C3CCC4=CC(=O)CCC4(C)C3CCC21C (centres undefined),32%,6.1%,4.4%,-11.2%,-8.8%,19.7%
CCN1C(=O)NC(=O)C(C)(N2CCCCC2)C1=O (centres undefined),13.4%,5.3%,25.9%,15.2%,10.7%,28.7%
O=C1NC2(CCCC2)C(=O)N1CCCN(CCCl)CCCl,2.75%,12.9%,25.1%,-37.3%,7.35%,3.2%
CCOP(=O)(OCC)/C(C#N)=C/c1cccs1,0.5%,-35.2%,-15.2%,-15.8%,-41.8%,-13.7%
CC(=O)OCC1OC([Se-])C(OC(C)=O)C(OC(C)=O)C1OC(C)=O.N#CCC[PH+](CCC#N)CCC#N.[Au+] (centres undefined),7.35%,6.75%,-4.55%,-15.8%,1.75%,10.1%
O=C(NC(Cl)=C(Cl)Cl)P(=O)(c1ccccc1)c1ccccc1,-16.6%,-28.3%,10.8%,17.2%,-5.4%,3%
CCC(C)C(=O)OC1CC2(C)C(c3ccoc3)OC(=O)CC23OC2(C)OC34C(OC(=O)C(C)C)C3(O)C(OC(=O)C5(C)OC5C)C5(C)CC3(O)C(C)(C5CC(=O)OC)C14O2 (centres undefined),24.4%,19.1%,9.3%,26.9%,13.1%,-24.3%
O[C@H]1[C@H](O)[C@@H](O)CN2CC[C@H](O)[C@H]12,-25.9%,-24.1%,-18.1%,-4.1%,-9.05%,-24.6%
ClCCN(CCCl)CC(Cl)COc1cccc2ccccc12 (centres undefined),12.2%,11.6%,31.5%,-1.6%,25.2%,30.4%
CC/C(=C(/CC)c1ccc(OP(=O)(Cl)N(CCCl)CCCl)cc1)c1ccc(OP(=O)(Cl)N(CCCl)CCCl)cc1 (centres undefined),-2.35%,-18%,-8.3%,-1.9%,-2.45%,37.5%
COc1ccc(CC(C)=O)cc1OC,-10.9%,6.8%,19%,36%,-24.1%,-5.9%
CCOC(=O)C1=C(C)/C(=C\c2[nH]c(C)c(C(=O)OCC)c2C)N=C1C,8.95%,13.7%,23%,8.95%,19.5%,19.9%
O=c1[nH]cnc2c1ncn2-c1ccc(N(CCCl)CCCl)cc1,4.3%,12.7%,16%,-20.5%,-12.2%,15.2%
O=P(N=C=S)(N=C=S)N=C=S,5.45%,6.6%,9.4%,-11.6%,0.4%,-12.8%

SMILES,growth inhibition [1],growth inhibition [2],growth inhibition [3],growth inhibition [4],growth inhibition [5],growth inhibition [6]
[N-]=[N+]=CC(=O)C1(C(=O)C=[N+]=[N-])CC1,-14.7%,-11.2%,-41%,-18.1%,-16.9%,-27.1%
CCOc1ccccc1C=C(C#N)C#N,-2.25%,6%,19.1%,12.2%,1.75%,-4.15%
Cc1ccccc1C(=O)[O][Pb]([CH3])([CH3])[CH3],21.4%,-48%,-6.5%,-27.9%,0%,7%
O=[N+]([O-])c1cc([As](=O)(O)O)ccc1S(=O)(=O)O,-0.6%,7.65%,7%,-3%,9.2%,2.2%
Nc1ccc(S(=O)(=O)F)cc1,-22%,-54%,-34.6%,16.8%,-35.3%,-22.2%
Fc1ccccc1N=C=S,4.55%,-12%,5.65%,18.1%,14.6%,2.75%
COc1ccc(C(C#N)C(C)=O)cc1 (centres undefined),6.75%,4.85%,12.4%,4.45%,-3.9%,-12.4%
O=[N+]([O-])C1CCC(O)C([N+](=O)[O-])C1 (centres undefined) (tested in a mixture with another compound),71.8% (active),37.7%,93.7% (active),69.3%,13.6%,86.8% (active)
COc1cc2c(cc1OC)-c1c3c(cc4c1[C@@H](C2)N(C)CC4)OCO3,-23.8%,-12.8%,-12.8%,-1.9%,-21.7%,-17.6%
CCCN(CCC)CCc1ccc(OC2=CCN(C)CC2)cc1,-22.6%,-22.1%,8.85%,16.6%,-15.8%,-55%
CC/C=C/C1(C(C)C)C(=O)NC(=O)NC1=O (tested in a mixture with another compound),14.9%,0.35%,5.15%,-27.4%,0.3%,13.7%
O=C(C[n+]1ccccc1)C1CCCC2CC3CCCCC3CC21 (centres undefined),1.9%,18.3%,29.9%,13.8%,22.1%,37.6%
CC(C)N(C(C)C)[PH+]1O[PH+](N(C(C)C)C(C)C)O[PH+](N(C(C)C)C(C)C)O[PH+](N(C(C)C)C(C)C)O[PH+](N(C(C)C)C(C)C)O1.[C-]#[O+].[C-]#[O+].[C-]#[O+].[C-]#[O+].[C-]#[O+].[C-]#[O+].[C-]#[O+].[Cr].[Cr] (centres undefined),17.7%,-5.45%,-14.5%,-0.75%,2.8%,-3.8%
CC(=O)N1CN2CN(C1)CN(C(C)=O)C2,0.3%,-8.95%,-5.3%,-26.6%,-9.05%,-5.85%
CCCCSP(=O)(SCCCC)N1CCCCC1,98.9% (active),99.2% (active),98.8% (active),97.8% (active),98.8% (active),99% (active)
CCN(CC)CCn1ccc2ccccc21,-11.4%,-18.4%,-9.85%,17.3%,-27.1%,-5.95%
CCCC(OP(=S)(OCC)OCC)c1ccc(Cl)cc1 (centres undefined),-22.5%,-1.5%,2.9%,-32.3%,39%,-1.15%
CO[C@H](C)[C@](O)(C(=O)OCC1=CC[N+]2([O-])CC[C@H](O)[C@@H]12)C(C)C (some centres undefined),1.75%,-20.2%,2.35%,7.25%,-8.95%,-10.2%
COc1ccc2c(C3(O)CCNCC3)c[nH]c2c1,0.1%,-1.3%,-3.7%,2.75%,-3.7%,3.8%
